In the first test the target is T1, Hb (Drosophila melanogaster, UniProt P05084 225-364).
T1 sequence: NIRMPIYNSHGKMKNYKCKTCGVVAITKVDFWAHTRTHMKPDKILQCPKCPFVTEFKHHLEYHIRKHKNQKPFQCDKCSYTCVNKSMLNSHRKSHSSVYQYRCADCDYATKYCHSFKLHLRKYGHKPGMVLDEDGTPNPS
The test can be described thus: FP; 33 mM phosphate pH 7.0, 90 mM NaCl, 0.01% Tween 20, 0.1 mM DTT, 0.5% agarose; room temperature. To be noted: tags: N-GST (pGEX-6P-1, kept); dsDNA, one strand shown.
Consider AGATTTTTAGGC, for which the binding signal was 3.22 Kd / Kd of best base at the position.
Same read-out and setting: to ACTTTTTTAGGC belongs 1.03 Kd / Kd of best base at the position; to AGTTTTTGAGGC, 8.32 Kd / Kd of best base at the position; to AGTTTCTTAGGC, 9.31 Kd / Kd of best base at the position.
Same read-out and setting: to AGTTTTTTACGC belongs 1.61 Kd / Kd of best base at the position.

The target of a further test is T2, Hkb (Drosophila melanogaster, UniProt Q9VN10 181-296).
T2 sequence: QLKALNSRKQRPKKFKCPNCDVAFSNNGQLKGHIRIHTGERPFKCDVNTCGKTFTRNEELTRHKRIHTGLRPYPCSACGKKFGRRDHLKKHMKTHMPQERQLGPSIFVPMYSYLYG
The description is as above. The conditions noted are these: tags: N-GST (pGEX-6P-1, kept); dsDNA, one strand shown.
As to AAGGGGCGTGCT, the binding signal was 119 Kd / Kd of best base at the position.
On the same count and under the same terms, to AAGGGGCGTCAT belongs 134 Kd / Kd of best base at the position.
With ACGGGGCGTGAT, the binding signal was 2.33 Kd / Kd of best base at the position.
Regarding AAGGGGCGGGAT, the binding signal was 85.9 Kd / Kd of best base at the position.
On the same count and under the same terms, for AAGGGGCTTGAT the value was 235 Kd / Kd of best base at the position; for TAGGGGCGTGAT, 2.68 Kd / Kd of best base at the position.
As for AAGGGGCCTGAT, the binding signal is 164 Kd / Kd of best base at the position.
Same read-out and setting: for AAGGGGCGTGAG the value was 1.09 Kd / Kd of best base at the position.
Still for that read-out and setting: for AAGGGCCGTGAT the value was 107 Kd / Kd of best base at the position; for AAGGAGCGTGAT, 52 Kd / Kd of best base at the position.
On the same count and under the same terms, for AAGGGGCATGAT the value was 318 Kd / Kd of best base at the position.
As for AAGGGGCGTGAT, the Kd (as a rule, the constant that tells how readily two partners part at equilibrium) is ~2.3 nM.
As to AAGGGGCGTGAC, the binding signal was 1.18 Kd / Kd of best base at the position.
With AAGCGGCGTGAT, the binding signal is 121 Kd / Kd of best base at the position.
Still for that read-out and setting: to AAGGGTCGTGAT belongs 116 Kd / Kd of best base at the position; to AAGGGGCGTGAA, 2.74 Kd / Kd of best base at the position; to ATGGGGCGTGAT, 2.01 Kd / Kd of best base at the position.
The same measure, in the same setting: to AAGGGGCGTGGT belongs 127 Kd / Kd of best base at the position; to AAGGTGCGTGAT, 62.2 Kd / Kd of best base at the position; to AAGGGGCGAGAT, 75.8 Kd / Kd of best base at the position.
On to AAAGGGCGTGAT, for which the binding signal was 3.42 Kd / Kd of best base at the position.
Still for that read-out and setting: to AGGGGGCGTGAT belongs 5.34 Kd / Kd of best base at the position; to AAGGGGGGTGAT, 55.1 Kd / Kd of best base at the position; to AAGAGGCGTGAT, 8.29 Kd / Kd of best base at the position.
On the same count and under the same terms, for AAGGGGCGCGAT the value was 170 Kd / Kd of best base at the position.
Turning to AAGGGGCGTAAT, the binding signal is 130 Kd / Kd of best base at the position.
The same measure, in the same setting: to AAGGCGCGTGAT belongs 108 Kd / Kd of best base at the position.
The same measure, in the same setting: to AATGGGCGTGAT belongs 1.81 Kd / Kd of best base at the position; to AAGGGGAGTGAT, 103 Kd / Kd of best base at the position; to CAGGGGCGTGAT, 6.48 Kd / Kd of best base at the position.
With AAGTGGCGTGAT, the binding signal is 155 Kd / Kd of best base at the position.
The same measure, in the same setting: for AACGGGCGTGAT the value was 16.2 Kd / Kd of best base at the position; for AAGGGGTGTGAT, 277 Kd / Kd of best base at the position.
In the case of AAGGGGCGTTAT, the binding signal was 124 Kd / Kd of best base at the position.
Turning to GAGGGGCGTGAT, the binding signal was 3 Kd / Kd of best base at the position.

The values are drawn from publication PMC5913336, “True equilibrium measurement of transcription factor-DNA binding affinities using automated polarization microscopy”.
